Test results taken from PubChem BioAssay AID435030 (The Scripps Research Institute Molecular Screening Center, 2010).
The whole screen tested about 330,000 compounds, of which about 940 (0.28%) were called active. The entries come from a sample that favours actives as a whole. Unmarked numbers belong to inactive results. Cut-off read from the data, not from the text of the source: active = inhibition above about 12%; inactive = the rest.

assay: growth inhibition of E. coli expressing H. pylori AddAB, primary screen, AddAB inhibitor project, absorbance (AID 435030); settings: at 11.9 µM, stronger effect = higher value;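 note: 0% = vehicle wells of infected cells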

Point of comparison: `CN(NC(=O)C1CC(=O)N(c2ccccc2)C1)C1=NS(=O)(=O)c2ccccc21` (stereo unspecified), inhibition 1%. Against it:
- COc1cccc(C(=O)N2CCC(n3nccc3NC(=O)C3CCOC3)CC2)c1 (stereo unspecified) — lower, 0.08%
- Cc1ccc(-c2nnc(CN3CCN(C)CC3)o2)cc1 — lower, -0.67%
- CC(C)(C)SCCSC1=CC(=O)CC(c2ccccc2)C1 (stereo unspecified) — lower, 0.25%
- CCn1cc(CN2CCN(CC(C)(C)C)C(CCO)C2)c2ccccc21 (stereo unspecified) — lower, -1.04%
- COc1ccccc1NC(=O)C1=C(C)Nc2ncnn2C1c1ccc(C)o1 (stereo unspecified) — lower, -0.48%
- CC1=C(C(=O)OC2CCCCC2)C(c2cccnc2)n2ncnc2N1 (stereo unspecified) — lower, 0%
- COC(=O)C1(C)NC(c2ccc(F)cc2)C2C(=O)N(c3ccccc3)C(=O)C21 (stereo unspecified) — higher, 1.16%
- CC(C)C[C@H]1CN=C(Nc2ccccc2)N1CC1CCCCC1 — higher, 2.92%
- CCOc1ccc(C(C)=O)cc1COC(=O)CNC(=O)c1cccs1 — higher, 3.06%
- CC1CCCC(C)N1C(=O)CN1CCN(c2nc(-c3ccc(F)cc3)cs2)CC1 (stereo unspecified) — higher, 1.81%
- CCn1c(=S)sc2c(=O)n(CC(=O)Nc3ccc(OC)cc3)c(C)nc21 — lower, 0.15%
- O=C1Nc2cc(Cl)c(Cl)cc2N(O)N1c1cc(Cl)cc(Cl)c1 — lower, -1%
- COc1ccc(C(=O)NCC(=O)N/N=C/c2ccc([N+](=O)[O-])o2)cc1OC — higher, 9.43%
- COC(=O)C1=C(C)N(C)C(=O)NC1c1ccc([N+](=O)[O-])o1 (stereo unspecified) — higher, 3.34%
- CCOc1cccc(/C=N/NC(=S)NCCN2CCOCC2)c1O — lower, -0.42%
- COc1ccc(Br)cc1/C=N/Nc1ccc(Cl)c(C(=O)O)c1 — higher, 1.8%
- CN1C(=O)c2ccc(C(=O)Nc3ccc(Br)cn3)cc2C1=O — lower, -3.02%
- Cc1onc(NC(=O)c2ccc([N+](=O)[O-])o2)c1Br — higher, 9.34%
- O=C(Nc1cccc(O)c1)c1ccc(C(=O)c2ccccc2)o1 — higher, 1.45%
- O=C(Nc1ccc(Br)cn1)c1ccc([N+](=O)[O-])cc1Cl — lower, -0.17%
- CCOc1ccc(C(C)=O)cc1COC(=O)CN1C(=O)NC2(CCCC2)C1=O — lower, 0.34%
- Brc1cnc(N2CCCC2)nc1N1CCCCC1 — higher, 2.22%
- CCC(=C/c1sc2ccc3ccccc3c2[n+]1C)/C=C1\Sc2ccc3ccccc3c2N1C — higher, 9.85%
- Cc1ccc(S(=O)(=O)c2ccc(Cl)cc2)cc1S(=O)(=O)NC(C(=O)O)C(C)C (stereo unspecified) — higher, 3.7%
- NC(=O)C1CCN(C(=O)c2ccc3c(=O)n(Cc4cccc(Br)c4)c(=S)[nH]c3c2)CC1 — higher, 1.96%
- COc1ccc(NC(=O)C(Br)C(C)C)cc1 (stereo unspecified) — lower, 0.42%
- O=C(CSc1ccc(-c2ccco2)nn1)Nc1cccc(F)c1 — higher, 1.52%
- O=C(CSc1ccc(-c2ccc(-n3cccn3)cc2)nn1)Nc1ccc([N+](=O)[O-])cc1 — higher, 2.04%
- O=C(CNc1ccc(F)cc1F)NC(=O)NCc1ccco1 — lower, -1.79%
- O=C1CCCC(O)=C1N=Nc1ccc2ncsc2c1 — higher, 1.13%
- COc1ccc(CNC(=O)CN(c2ccc(OC)c(Cl)c2)S(=O)(=O)c2ccc(C)cc2)cc1 — lower, 0.77%
- Oc1c(Br)cccc1/C=N/Nc1c(F)c(F)c(F)c(F)c1F — higher, 5.1%
- Oc1ccc(Br)cc1/C=N/Nc1ccccn1 — higher, 4.69%
- Cc1noc(C)c1C(=O)OC(C)C(=O)Nc1ccc2c(c1)OCO2 (stereo unspecified) — higher, 1.01%
- CC1(C)c2[nH]c3ccccc3c2C[C@H]2C(=O)N(N)CC(=O)N21 — lower, -0.5%
- O=C(CCc1ccc(S(=O)(=O)N2CCOCC2)cc1)OCC(=O)c1ccc(Br)cc1 — higher, 3.02%
- Cc1nnc(NC2=NCCCCC2)o1 — lower, 0.25%
- CCN1CCC2(CCN(Cc3cn[nH]c3-c3ccc(OC)c(F)c3)C2)C1 (stereo unspecified) — lower, 0.65%
- CCOC(=O)c1ccccc1N1C(=O)C2Sc3[nH]c(=O)sc3C(/C=C/c3ccccc3)C2C1=O (stereo unspecified) — higher, 2.63%
- COc1ccc(C2/C=C\CN(CC(C)C)CC(=O)N2Cc2ccc(F)cc2)cc1 (stereo unspecified) — higher, 2.22%
- O=C1/C(=C/c2cccs2)SC(=S)N1C1CCS(=O)(=O)C1 (stereo unspecified) — lower, -0.44%
- CCOc1ccc(NC(=O)CN(C)C(=O)Cc2sc(C)nc2-c2ccc(F)cc2)cc1OCC — higher, 1.75%
- O=C(NCCCN1CCCCCC1)C1CC(=O)N(C2CCCC2)C1 (stereo unspecified) — lower, -0.68%
- O=C(Nc1cccc(S(=O)(=O)N2CCOCC2)c1)C12CC3CC(CC(C3)C1)C2 — lower, 0.82%
- CCCC(=O)OCC(=O)Nc1cc(Cl)ccc1[N+](=O)[O-] — lower, 0.77%
- CC(C)(C)NC(=O)COC(=O)c1cc(Br)ccc1Cl — higher, 1.15%
- Cn1nnc2cc(C(=O)NCCC3=CCCCC3)ccc21 — lower, 0%
- Cc1cc(=O)n2nc(N3CCCC(C(=O)NCCC4=CCCCC4)C3)sc2n1 (stereo unspecified) — lower, 0.49%
- O=C(c1n[nH]c2c1CCC2)N1CCCC(Nc2cccc(F)c2)C1 (stereo unspecified) — higher, 2.86%
- Cc1cc(C)c2c(c1)cc(C)c1nnc(SCC(=O)Nc3cc(C)on3)n12 — higher, 1.96%
- Cc1cc(S(=O)(=O)c2cc3ccc(O)c(C)c3oc2=O)ccc1F — lower, 0.08%
- COc1ccccc1NC(=S)N1CCN(c2ccc(F)cc2)CC1 — lower, -2.49%
- CC1CN(C(=S)Nc2ccccc2F)CC(C)O1 (stereo unspecified) — lower, -1.09%
- COc1ccc(Cl)cc1C(=O)OCC(=O)NCc1cccs1 — lower, 0.75%
- Cc1ccc(S(=O)(=O)N2CCN(C(=O)Cn3c(=O)cnc4ccccc43)CC2)c(C)c1 — lower, 0.34%
- O=C(Nc1ccc(OC(F)(F)F)cc1)c1ccc2c(c1)no[n+]2[O-] — higher, 3.14%
- CCCCNC(=O)c1cn(CC)c2cc(N3CCN(C(=O)c4ccco4)CC3)c(F)cc2c1=O — higher, 11.8%
- CCn1cc(C(=O)NCCC(=O)NCCO)c(=O)c2cc3c(cc21)OCO3 — lower, -2.55%
- CCCCCCn1cc(C(=O)O)c(=O)c2cc(F)c(N3CCCCC3)cc21 — lower, -1.14%
- CCn1cc(S(=O)(=O)c2cccc(C)c2)c(=O)c2cc(F)c(N3CCN(C)CC3)cc21 — lower, -1.64%
- Cc1csc(NC(=O)C2CCCN2C(=O)OCC(C)C)n1 (stereo unspecified) — lower, 0.97%
- Cc1nn(C)c(C)c1Sc1ccccc1N — lower, -0.51%
- O=C(COC(=O)Cn1[nH]c(=O)c2ccccc2c1=O)Nc1c(Cl)cccc1C(F)(F)F — lower, -0.85%
- O=C(COC(=O)c1ccc([N+](=O)[O-])o1)NC12CC3CC(CC(C3)C1)C2 — higher, 2.74%
- O=C(OCC(=O)c1cccs1)C1=COCCO1 — higher, 3.94%
- O=C(Cc1ccccc1)NNC1CC(=O)N(c2ccc(Br)cc2)C1=O (stereo unspecified) — lower, 0.17%
- Cc1ccccc1OCC(=O)NNC(=O)c1cc(S(=O)(=O)N(C)C)ccc1N1CCCC1 — lower, -1.04%
- Cc1cc([N+](=O)[O-])nn1CC(=O)Nc1ccc(Cc2ccncc2)cc1 — lower, -1.17%
- Cc1ccc(COc2ccc(C(=O)NN)cc2)cc1 — higher, 3%
- O=C(C/C(=N\NC(=O)c1ccccc1Br)C(F)(F)F)c1cccs1 — lower, 0.69%
- C=CC(=O)OCCOCCOCCOCCOC(=O)C=C — lower, -0.85%
- CC1C(=O)N2CCCc3cc(S(=O)(=O)NCc4ccc(F)cc4)cc1c32 (stereo unspecified) — lower, -1.44%
- Cc1c(C=O)c2ccccc2n1CC(=O)O — lower, -5.83%
- CCNc1nc(NC(C)C)nc(N2CC(=O)N(CC(=O)OCC)C2=N)n1 — lower, -0.43%
- CNC(C)C#Cc1ccc2sc3cc(OC)c(OC)cc3c(=O)c2c1 (stereo unspecified) — higher, 3.07%
- O=C(C1=C(O)C(=O)N(CCOCCO)C1c1ccccn1)c1cccs1 (stereo unspecified) — lower, -0.51%
- O=C(CSc1ccc(-c2ccccc2)nn1)NCC1CCCO1 (stereo unspecified) — lower, -1.35%
- O=C(NCC1CCCO1)/C(=C/c1ccc(Cl)cc1)NC(=O)c1ccccc1 (stereo unspecified) — higher, 3.87%

With `CC1=C(C(=O)OCc2ccccc2)C(c2ccco2)n2ncnc2N1` (stereo unspecified) the inhibition was 14.7% (active).
With `C/[N+]([O-])=C\c1ccc([N+](=O)[O-])o1` the inhibition was 79% (active).
For `COc1cccc(/C=N/Nc2ncc(C(F)(F)F)cc2Cl)c1O`, the inhibition was 12.5% (active).
With `O=C(Nc1ccc(Br)cn1)c1ccc([N+](=O)[O-])o1` the inhibition was 97.7% (active).
With `Cc1cccc(NC(=O)c2ccc([N+](=O)[O-])o2)c1` the inhibition was 38.2% (active).
In the case of `O=C(CSc1ccc(-c2ccccn2)nn1)Nc1ccccc1`, the inhibition is reported as 12.4% (active).
For `Oc1cccc(/C=N/Nc2ccc(Cl)nn2)c1O`, the inhibition was 13.3% (active).
For `O=C1CCC(=O)N(O)CCCCCNC(=O)CCC(=O)N(O)CCCCCNC(=O)CCC(=O)N(O)CCCCCN1`, the inhibition was 35.8% (active).
In the case of `CCN1/C(=C\c2ccc3ccccc3[n+]2CC)Sc2cc(C)ccc21`, the inhibition is reported as 13.3% (active).
With `CC(C)(C)NC(=O)COC(=O)c1cc(Cl)ccc1[N+](=O)[O-]` the inhibition was 57.9% (active).
With `CC1CCCN(C(=O)c2ccc3c(c2)C(=O)N(CCC2=CCCCC2)C3=O)C1` (stereo unspecified) the inhibition was 22.9% (active).
With `COc1c(N2CCN(C(=S)Nc3ccccc3F)C(C)C2)c(F)cc2c(=O)c(C(=O)O)cn(C3CC3)c12` (stereo unspecified) the inhibition was 99.7% (active).
For `CN1CCN(c2cc3c(cc2F)c(=O)c(C(=O)O)cn3CCF)CC1`, the inhibition was 98.6% (active).
For `CCn1cc(C(=O)NCCO)c(=O)c2cc(F)c(N3CCN(C)CC3)cc21`, the inhibition was 98.8% (active).
In the case of `O=C(OCC(=O)c1cccs1)c1ccc([N+](=O)[O-])o1`, the inhibition is reported as 16.4% (active).
In the case of `CC(=O)c1c(C)n([O-])c2ccccc2[n+]1=O`, the inhibition is reported as 38.5% (active).
With `O=C(NCC1CCCO1)C(C(=O)c1ccccc1)n1cc(Cl)ccc1=O` (stereo unspecified) the inhibition was 99.8% (active).
